Here are results for 31 molecules from PubChem BioAssay AID504329 (Southern Research Specialized Biocontainment Screening …, 2011).

SMILES strings stand for the structures. The campaign covered roughly 340,000 compounds. About 1,000 (0.29%) were called active. Not all results are given here. Entries with a potency or affinity are not part of this list. Values without a mark were called inactive. No stated cut-off is given here; in the data, inconclusive means inhibition above about 27% without an active follow-up result; inactive means below that.

A short description of this test: NS1A inhibition, H1N1 influenza, cell based functional assay (AID 504329). Conditions: percent inhibition, at 12.5 µM, hits give high values.
`Fc1ccccc1NC(=S)N1CCOCC1`: the inhibition (as a rule, the drop in the measured response relative to a control, in per cent) is 16.1%.
Next, `COC(=O)c1sc(S(=O)(=O)Nc2ccc(C)cc2)c(C(=O)OC)c1C`: 12.7%.
`CCN(/C(N)=N/c1nc(C)cc(C)n1)c1ccccc1`: the inhibition was -6.77%.
Then `CC12CCC(C(=O)N(CSC(=S)N/N=C\c3ccccc3)C1=O)C2(C)C` (stereo unspecified), with 6.84%; and `CC12CCC(C(=O)N(CSC(=S)N/N=C\c3ccccc3Cl)C1=O)C2(C)C` (stereo unspecified), with -1.31%; and `CCC(C(=O)NC1CCCC1)n1c(SCc2cccc(C)c2)nc2ccncc21` (stereo unspecified), with -51.9%.
Next, `O=[N+]([O-])c1c(NCCCO)cc(N2CCCCCC2)c2nonc12`: 21.6%.
In the case of `COc1ccc(-c2nc(C#N)c(N3CC(C)OC(C)C3)o2)cc1OC` (stereo unspecified), the inhibition is 2.35%.
With `COc1ccc(NS(=O)(=O)c2ccc(C(=O)N3CCN(c4ccc(F)cc4)CC3)cc2)cc1`, the inhibition is 1.18%.
As to `CC(CC(F)(F)F)N1CCC(n2nccc2NC(=O)CCCc2ccccc2)CC1` (stereo unspecified), the inhibition is -11%.
In the case of `Fc1ccccc1/C=N/Nc1ccc(Cl)nn1`, the inhibition is -6.11%.
Next, `Oc1ccc(/C=N/Nc2ccc(Cl)nn2)cc1O`: 4.82%; `Oc1c(Br)cc(Br)cc1/C=N/Nc1ccc(Cl)nn1`: 4.26%; `Cc1ccccc1/C=N/Nc1ccc(Cl)nn1`: 3.61%.
Next, `CCCCC(=O)Nc1cccc(C(=O)N/N=C/c2ccc(OC)cc2OC)c1`: 1.12%; `CC(C)OC(=O)c1cn(-c2ccccc2)nc1-c1ccc2c(c1)OCCO2`: -6.27%; `CCN(C[C@H]1N[C@@](C)(C(=O)OC)[C@H]2C(=O)N(Cc3ccccc3)C(=O)[C@@H]12)C(=O)c1ccc(F)cc1`: -26.8%.
Then `O=C(CN1CCN(C(C(=O)Nc2ccc(Cl)cc2C(F)(F)F)c2ccccc2)CC1)NC1CC1` (stereo unspecified), with 3.63%.
Turning to `CC(=O)c1ccc(NC(=O)C(C)Nc2ccc(Cl)cc2)cc1` (stereo unspecified), the inhibition is -4.25%.
Next, `COC(=O)C(=CC(=CN(C)C)C=C(C(=O)OC)C(=O)OC)C(=O)OC`: -13.2%; `CC(C)Cn1c(NCCO)nc2ccccc21`: -6.72%.
Consider `O=C(COC(=O)c1ccccn1)Nc1cccc2ccccc12`, for which the inhibition was -2.54%.
Next, `O=c1[nH]c(-c2ccccn2)cc2ccccc12`: -3.67%.
Next, `CN(C)CCCNCC(=O)Nc1ccccc1N1CCOCC1`: 5.38%; `O=C(COc1ccc2ccccc2c1)N1CCN(C(=O)c2ccco2)CC1`: -12.2%.
Then `O=C1c2ccccc2C(=O)c2c1cccc2N(CCO)CCO`, with 4.16%.
For `CCN(CC)CC(=O)Nc1cccc2c1C(=O)c1ccccc1C2=O`, the inhibition was 11%.
Next, `CC(=O)NC1=C(Nc2ccc(N(C)C)cc2)C(=O)c2ccccc2C1=O`: 12.5%; `CN(C)S(=O)(=O)c1cccc2c1C(=O)c1ccccc1C2=O`: 4.55%; `CNc1c(C(=O)O)ccc2c1C(=O)c1ccccc1C2=O`: 13.4%.
For `CN(C=[N+](C)C)c1cccc2c1C(=O)c1ccccc1C2=O`, the inhibition is 3.5%.
